The nature of experiment [1]: A549 cell viability effects, profiling panel, calcein-AM fluorescence, 48 h, basal (AID 1162). The note with it: higher = more signal.
The nature of experiment [2]: adipocyte viability effects, profiling panel, cell-based, 3T3-L1 adipocytes, calcein-AM fluorescence, 48 h, basal (AID 1163). To be noted: 3T3-L1 adipocytes viability, higher = more signal.
Experiment [3] can be described thus: HepG2 cell viability effects, profiling panel, calcein-AM fluorescence, 48 h, basal (AID 1164). The note with it: higher = more signal.
The nature of experiment [4]: MM1S cell viability effects, profiling panel, calcein-AM fluorescence, 48 h, basal (AID 1165).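 Also: viability of MM1S multiple myeloma cells under basal unstimulated conditions.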 The note with it: higher = more signal.
Experiment [5] in a line: basal RPMI8226 viability, no added stimulus, profiling panel, cell-based, calcein-AM fluorescence, 48 h, PK04 Diversity Set (AID 1166).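 Also: cells grown under basal conditions without added stimulus.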 The note with it: RPMI8226 myeloma viability, higher = more signal.
Experiment [6] can be described thus: basal HepG2 mitochondrial membrane potential changes, profiling panel, cell-based, JC-1 fluorescence, 24 h, 100 nL compound (AID 1167). The note with it: higher = more signal.
Experiment [7] can be described thus: basal 3T3-L1 adipocyte mitochondrial potential changes, profiling panel, cell-based, JC-1 fluorescence, 3T3-L1 adipocytes, 24 h, 100 nL compound (AID 1168). The note with it: JC-1 mitochondrial fluorescence, higher = more signal, called active from +8 up or from −8 down.
Experiment [8] can be described thus: basal RPMI8226 mitochondrial membrane potential changes, profiling panel, cell-based, JC-1 fluorescence, 24 h, 100 nL compound (AID 1169). To be noted: RPMI8226 myeloma, JC-1 mitochondrial potential fluorescence, higher = more signal.
Experiment [9] is described as follows: basal MM1S mitochondrial membrane potential changes, profiling panel, cell-based, JC-1 fluorescence, 24 h, 100 nL compound (AID 1170). To be noted: higher = more signal.
Experiment [10] can be described thus: A549 lung cancer cell viability effects, profiling panel, resazurin fluorescence, 24 h, PK04 Diversity Set (AID 1171). To be noted: higher = more signal, called active from +8 up or from −8 down. Background: Resazurin is reduced to fluorescent resorufin, in cell work by metabolically active cells.

The structures appear in SMILES notation. Activity calls are given as the source filed them.
Also: test concentration not given here.

With `CC(=O)NCCCC[C@@H]1NC(=O)[C@H]2C[C@@H](C(=O)O)[C@@H](c3ccc(O)cc3)N2C1=O`, the z-score in experiment [1] is -0.199; in experiment [2] it was 0.766; in experiment [3], -0.14; in [4], -2.18; in experiment [5] it was -1.3; in [6], 0.237. Also, the z-score is 0.328 (inactive) in experiment [7], -0.621 in experiment [8], -1.55 in experiment [9] and 0.273 (inactive) in experiment [10].
As to `NC(=O)[C@@]1(Cc2ccccc2)N=C(c2ccc(OCCCO)cc2)O[C@H]1c1ccccc1`, the z-score in experiment [1] was -0.611; in [2], 0.422; in experiment [3] it was -0.373; in [4] it was -0.13; in [5], 0.0044; in experiment [6] it was -0.576. Moreover, the z-score is 0.804 (inactive) in experiment [7], -0.318 in experiment [8], 0.577 in experiment [9] and -0.0671 (inactive) in experiment [10].
For the compound `CCCC(=O)N(CCc1c[nH]c2ccccc12)[C@@H]1CC(C(=O)NCCO)=C[C@H](Oc2c(I)cc(CO)cc2OC)[C@H]1O`, the z-score in [1] was 0.0593; in experiment [2], -0.0939; in experiment [3], 0.0635; in [4] it was 0.704; in [5], 0.0598; in experiment [6], 0.149. The z-score in experiment [7] was -0.937 (inactive); in experiment [8], -0.178; in [9], -1.49; in experiment [10], -0.558 (inactive).
Turning to `CCCCN1CC=CC23O[C@@H]4C=CCCOC(=O)C4[C@H]2C(=O)N(CCCCCO)[C@@H]3C1=O` (stereo not given in full), the z-score in [1] is 0.761; in experiment [2] it was 0.159; in [3], 0.858; in experiment [4], 1.83; in experiment [5], 0.916; in experiment [6], 0.84. The z-score in [7] was 0.615 (inactive); in [8] it was 0.117; in experiment [9], -0.832; in experiment [10], -0.318 (inactive).
As for `COc1ccc([Si](C)(C)[C@H]2[C@H](CCn3cc([C@H](O)c4ccccc4)nn3)O[C@@]3(C(=O)N(C)c4ccccc43)[C@@H]2C)cc1`, the z-score was 0.239 in experiment [1]; -0.233 in experiment [2]; 0.132 in [3]; -0.615 in [4]; -1.79 in [5]; -0.602 in experiment [6]. In addition, the z-score in experiment [7] is 0.331 (inactive); in [8], -1.16; in [9], -0.396; in experiment [10], 0.32 (inactive).
As for `CO[C@H]1O[C@H](CO)[C@@H](OC(=O)Nc2ccc(Oc3ccccc3)cc2)[C@H](OC(=O)Nc2ccc3c(c2)OCO3)[C@@H]1OC(=O)Nc1ccc2c(c1)OCO2`, the z-score in experiment [1] is -0.882; in experiment [2] it was -0.132; in experiment [3] it was -0.845; in experiment [4] it was -2.21; in experiment [5] it was -1.74; in experiment [6], -0.594. The z-score was 1.02 (inactive) in [7], -0.48 in [8], -0.751 in [9] and -1.29 (inactive) in experiment [10].
`C=CCN(Cc1ccccc1)C(=O)C(c1cccs1)N(C(=O)/C=C\C(=O)O)c1ccc(CCOCCO)cc1` (stereo not given): the z-score in [1] is 0.631; in experiment [2] it was 0.007; in experiment [3] it was 0.97; in experiment [4] it was 1.82; in experiment [5] it was 0.526; in [6], 0.427. Besides, the z-score in experiment [7] was 0.319 (inactive); in [8], 0.697; in experiment [9], -1.06; in experiment [10], -0.52 (inactive).
For `CCOC(=O)C[C@H]1[C@H](OC(=O)c2ccc(C(=O)c3ccccc3)cc2)[C@@H](NC(=O)c2ccccc2)c2cc(OCCCO)ccc2N1C(=O)c1ccccc1`, the z-score in experiment [1] was 0.223; in experiment [2], 1.05; in [3], 0.496; in [4] it was 0.358; in [5], 0.17; in experiment [6], 0.601. For the same compound, the z-score is 0.00705 (inactive) in experiment [7], 0.892 in experiment [8], 0.0929 in experiment [9] and 0.254 (inactive) in [10].
In the case of `C=CCC(OC(C)=O)[C@@H]1[C@@H](N(Cc2ccc(-c3ccccc3)cc2)C(=O)Cc2ccc(F)cc2)c2cc(OCCCO)ccc2N1C(=O)c1ccc2ccccc2c1` (stereo not given in full), the z-score in experiment [1] is 0.444; in experiment [2], 0.0021; in [3], 0.278; in experiment [4], -0.895; in [5], -0.344; in [6], 1.61. Further, the z-score was -0.413 (inactive) in experiment [7], -0.192 in experiment [8], 0.769 in experiment [9] and 0.799 (inactive) in [10].
Regarding `OCCCC1=CC(C2CC2)N(Cc2cccc(OC(F)(F)F)c2)CC1` (stereo not given), the z-score in experiment [1] is -0.346; in experiment [2] it was 0.643; in [3], 0.43; in experiment [4], -0.522; in experiment [5], 0.0997; in experiment [6], 0.64. Moreover, the z-score in experiment [7] was 0.319 (inactive); in experiment [8], 0.48; in experiment [9] it was 0.572; in experiment [10], 1.83 (inactive).
Consider `C=CCOC(=O)[C@H]1[C@@H]2C(=O)O[C@@H](c3ccccc3)[C@@H](c3ccccc3)N2[C@@H](c2ccc(OCCOC(=O)[C@H]3C[C@H]4C(=O)N[C@@H](CCCCN(C)C)C(=O)N4[C@H]3c3cccc(OCCO)c3)cc2)[C@]12C(=O)Nc1ccc(I)cc12`, for which the z-score is -0.226 in experiment [1]; -0.512 in experiment [2]; 1.22 in [3]; -2.14 in experiment [4]; -1.82 in [5]; -1.92 in experiment [6]. Moreover, the z-score is -1.13 (inactive) in experiment [7], -0.157 in experiment [8], -0.465 in experiment [9] and 0.477 (inactive) in [10].
Consider `[N-]=[N+]=Nc1ccccc1C[C@@]1(C(=O)N2CCCCC2)N=C(c2ccc(OCCCO)cc2)O[C@@H]1c1ccccc1N=[N+]=[N-]`, for which the z-score in experiment [1] is -0.911; in [2] it was 0.0245; in experiment [3], -1.7; in [4], -3.47; in experiment [5], -4.35; in experiment [6], -1.21. Moreover, the z-score in experiment [7] is -0.923 (inactive); in experiment [8], -1.3; in [9], -2.21; in experiment [10], -0.797 (inactive).
As to `C=CCN1C(=O)[C@]2(Cc3ccccc3)N=C(c3ccc(OCCCO)cc3)O[C@@H]2c2ccccc21`, the z-score in [1] was 0.0386; in [2] it was 0.146; in experiment [3] it was -1.62; in [4], -3.02; in experiment [5] it was -3.91; in experiment [6], 0.822. The z-score in experiment [7] is 2.21 (inactive); in experiment [8] it was -1.21; in experiment [9], -2.81; in [10], -2.28 (inactive).
For `O=C1[C@H]2C=C(I)[C@H](C[C@@H]2OCCCCO)[C@@]12CO2`, the z-score was -0.292 in experiment [1]; -0.393 in experiment [2]; -0.66 in [3]; -0.739 in experiment [4]; -0.954 in experiment [5]; -1.71 in experiment [6]. Moreover, the z-score is -0.431 (inactive) in [7], -1.13 in experiment [8], -0.509 in experiment [9] and 0.109 (inactive) in experiment [10].
As for `NC(=O)NCC#Cc1ccc2c(c1)[C@]1(C(=O)N2)[C@H](C(=O)O)[C@H]2C(=O)O[C@H](c3ccccc3)[C@H](c3ccccc3)N2[C@@H]1c1ccc(O)cc1`, the z-score was 0.715 in experiment [1]; 0.407 in experiment [2]; 0.611 in experiment [3]; -0.944 in [4]; 0.0565 in experiment [5]; -1.43 in experiment [6]. For the same compound, the z-score in [7] was -1.56 (inactive); in experiment [8], 0.123; in [9] it was 0.126; in [10], 1.22 (inactive).
Regarding `Cc1ccc(S[C@]2(C(=O)O)CC(=O)N(C(C)C)[C@@H]2c2ccc(CO)cc2)cc1`, the z-score in experiment [1] is 0.716; in experiment [2], 1.07; in experiment [3], 1.19; in experiment [4] it was 0.266; in experiment [5], 0.535; in [6] it was 1.36. Also, the z-score in experiment [7] was -0.285 (inactive); in experiment [8], 0.00862; in experiment [9], -0.317; in [10], -0.831 (inactive).

The record behind these values is PubChem BioAssay.
